Results filed as inconclusive are left out. Active and inactive are the calls of the source. Calls follow the shape of the dose curve; as a rule, active = well fitted cell-killing curve with a large enough effect; inconclusive = small, poorly fitted or top-dose-only effect, or effect the other way; inactive = no such curve, though single readings can be large or run the other way. Starred links: 1 amine or outer side, 2 acyl side, 3 side chain; linkers in the order of their positions; H or OH if unused. Positions of bridges follow the written chain, without caps; N, C: chain ends. Non-standard residues stand in square brackets, D forms with d. Residues, ends and D or L forms follow the SMILES beside them. Chains are numbered I, II in the order given. *: point of attachment. Actinocin(9to1) = Cc1c2oc3c(C)ccc(C(=O)[*:1])c3nc-2c(C(=O)[*:2])c(N)c1=O; NMeV = CN[CH](C(=O)O)C(C)C; Nva = CCC[C@H](N)C(=O)O; Cbz = O=C(OCc1ccccc1)*; Sar = CNCC(=O)O
Experiment: Quantitative High-Throughput drug screen in 47 multiple myeloma cell lines against the NCATS MIPE library collection: JIM1_ECACC cell viability assay (AID 1918964)
Conditions: JIM1 myeloma viability, CellTiter-Glo ATP luminescence, 48 h; series mostly up to 45.8 µM
Text: PI: Beverly A. Mock Ph.D.
Laboratory of Cancer Biology and Genetics,
Center for Cancer Research, National Cancer Institute,
National Institute of Health, Bethesda, Maryland
Drug resistance and disease progression are common in multiple myeloma (MM) patients, underscoring the need for new therapeutic combinations. […] We hypothesized that effective combinations would reduce MYC expression and enhance p16 activity. […] These preclinical data identify potentially useful drug combinations for evaluation in drug-resistant MM and reveal potential mechanisms of combined drug sensitivity.
Described herein is the primary MIPE qHTS used to cherrypick compounds. Validated compounds were then further tested for potential synergistic activiy.
[1] Peat TJ, Gaikwad SM, Dubois W, Gyabaah-Kessie N, Zhang S, Gorjifard S, Phyo Z, Andres M, Hughitt VK, Simpson RM, Miller MA, Girvin AT, Taylor A, Williams D, D'Antonio N, Zhang Y, Rajagopalan A, Flietner E, Wilson K, Zhang X, Shinn P, Klumpp-Thomas C, McKnight C, Itkin Z, Chen L, Kazandijian D, Zhang J, Michalowski AM, Simmons JK, Keats J, Thomas CJ, Mock BA. Drug combinations identified by high-throughput screening promote cell cycle transition and upregulate Smad pathways in myeloma. Cancer Lett. 2023 Aug 1;568:216284. doi: 10.1016/j.canlet.2023.216284. Epub 2023 Jun 24. PMID: 37356470; PMCID: PMC10408729.
SEQUENCE No. (e.g., 1, 2, 3, etc.); […] (e.g., Cells, Incubation, Reagent, etc.); VALUE and DESCRIPTION.
1; Cells; 5 uL; white, solid bottom 1536-well Greiner assay plate.
2; Compounds; 23 nL; Kalypsis pin tool (Wako USA) equipped with a 1536-well pin head to transfer to the assay plates.
3; Incubation; 48 hours; 37C incubation.
4; Reagent;5uL; CellTiter Glo (Promega).
5; Detector; 425V; Luminescence; Viewlux PerkinElmer.
NOTES (numbers refer to Sequence numbers above)
1. The cell-based screening methods employed in this study were like those previously published. Briefly, the corresponding myeloma cell lines were screened in 1,536-well plates with 500 cells, 5-uL per well for inhibition of cell viability (assessed by measuring ATP levels with CellTiterGlo).
2. NCATS MIPE 4.0 library of approved and investigational drugs were added using the Kalypsis pin tool. Wells treated with DMSO only for 100% viability and media only wells for 0% viability were used as controls.
3. The assay plates were covered and incubated for 48 hours in a 37C, 5% CO2 incubator with controlled humidity.
4. After 48 hours, CellTilter-GloTM luminescent substrate mix (Promega) reagent was added to the assay plate and plates we incubated for 5 min at room temperature.
5. Signal was measured as median relative luminescence units on a ViewLux (PerkinElmer) multiplate reader.
[1] Heske CM, Davis MI, Baumgart JT, Wilson K, Gormally MV, Chen L, Zhang X, Ceribelli M, Duveau DY, Guha R, Ferrer M, Arnaldez FI, Ji J, Tran HL, Zhang Y, Mendoza A, Helman LJ, Thomas CJ. Matrix Screen Identifies Synergistic Combination of PARP Inhibitors and Nicotinamide Phosphoribosyltransferase (NAMPT) Inhibitors in Ewing Sarcoma. Clin Cancer Res. 2017 Dec 1;23(23):7301-7311. doi: 10.1158/1078-0432.CCR-17-1121. Epub 2017 Sep 12. PMID: 28899971; PMCID: PMC6636827.
Potency is read from the fitted curve at half-maximal effect.

For COc1cc(OC)c(C=CS(=O)(=O)Cc2ccc(OC)c(NCC(=O)O)c2)c(OC)c1, which Potency is on record?
The Potency was 37.2 nM (active).

With CN1CCCN(C(=O)c2cccc(-c3ccc(C=C4C(=O)Nc5ccc(Cl)cc54)o3)c2)CC1 as the molecule, how does the Potency read?
Its Potency is 6620 nM (active).

For COc1cc(O)c2c(c1)C1OC1C[C@H](O)[C@H](O)C(=O)C=CC[C@H](C)OC2=O (stereo not given in full), which Potency is on record?
The Potency was 2960 nM (active).

Which Potency does the source give for C=C(C)[C@@H]1CC[C@]2(C(=O)O)CC[C@]3(C)[C@H](CC[C@@H]4[C@@]5(C)CC[C@H](O)C(C)(C)[C@@H]5CC[C@]43C)[C@@H]12 here?
Its Potency is “inactive”.

For CC(=O)ON=C1C(c2c(O)[nH]c3cc(Br)ccc23)=Nc2ccccc21, which Potency is on record?
The Potency was 3720 nM (active).

For CN(C)CC(=O)N1CCC(c2ccc(NC(=O)c3ncc(C#N)[nH]3)c(C3=CCCCC3)c2)CC1, which Potency is on record?
Its Potency is 5260 nM (active).

Which Potency does the source give for COc1cc2c(Nc3ccc(Cl)c(Cl)c3F)ncnc2cc1OCC1C[C@@H]2CN(C)C[C@H]2C1 here?
Its Potency is 14800 nM (active).

With CCCNS(=O)(=O)Nc1ncnc(OCCOc2ncc(Br)cn2)c1-c1ccc(Br)cc1 as the molecule, how does the Potency read?
The Potency was “inactive”.

For CC(C)C[C@H](NC(=O)CNC(=O)c1cc(Cl)ccc1Cl)B1OC(=O)CC(CC(=O)O)(C(=O)O)O1 (stereo not given in full), which Potency is on record?
The Potency was 37.2 nM (active).

Which Potency does the source give for C[C@H](O)[C@@H]1C(=O)N2C(C(=O)O)=C(S[C@@H]3CN[C@H](CNS(N)(=O)=O)C3)[C@@H](C)[C@@H]12 here?
The Potency was “inactive”.

With O=C1c2cccc(O)c2C(=O)c2c(O)cc(CO)cc21 as the molecule, how does the Potency read?
The Potency was “inactive”.

Which Potency does the source give for Cc1cc(Nc2ncc3c(n2)N(C)C(=O)N(c2cc(NC(=O)c4cccc(C(F)(F)F)c4)ccc2C)C3)n(C)n1 here?
Its Potency is 118 nM (active).

For N#CNC(=NCCCCCCOc1ccc(Cl)cc1)Nc1ccncc1, which Potency is on record?
Its Potency is 29.6 nM (active).

For O=C(Nc1nnc(-c2ccco2)o1)c1cc(-c2ccccc2)nc2ccccc12, which Potency is on record?
Its Potency is 18700 nM (active).

Which Potency does the source give for COC[C@H](NC(=O)c1cnc(C)s1)C(=O)N[C@@H](COC)C(=O)N[C@@H](Cc1ccccc1)C(=O)[C@@]1(C)CO1 here?
The Potency was 59 nM (active).

For CCN(CC)CCCCNc1ncc2c(n1)N(C)C(=O)N(c1c(Cl)c(OC)cc(OC)c1Cl)C2, which Potency is on record?
Its Potency is “inactive”.

Which Potency does the source give for COc1ccc2cc([S+]([O-])Cc3ncc(C)c(OC)c3C)nc2c1 here?
The Potency was “inactive”.

Which Potency does the source give for CCCCCCCCCCCC(CC1OC(=O)C1CCCCCC)OC(=O)C(CC(C)C)NC=O (stereo not given) here?
The Potency was “inactive”.

With CCCCOc1ccc(C(=O)Nc2ccc(F)cc2F)cc1 as the molecule, how does the Potency read?
The Potency was “inactive”.

With C=CC(=O)Nc1cccc(Nc2nc(NC3CCC(N(C)C)CC3)nc3c2ncn3C(C)C)c1 (stereo not given) as the molecule, how does the Potency read?
The Potency was 1 nM (active).

Which Potency does the source give for Nc1ccn(C[C@@H](CO)OCP(=O)(O)O)c(=O)n1 here?
Its Potency is “inactive”.

With COc1ccc(C(C)=O)c(O)c1 as the molecule, how does the Potency read?
Its Potency is “inactive”.

With Nc1nc(N)c2nc(-c3cccc(O)c3)c(-c3cccc(O)c3)nc2n1 as the molecule, how does the Potency read?
Its Potency is 1870 nM (active).

For Cc1cnn(C)c1C(=O)Nc1cc(Nc2ccc3c(C=Cc4ccccn4)n[nH]c3c2)ccc1F, which Potency is on record?
The Potency was 10500 nM (active).

For Cc1c2oc3c(C)ccc(C(=O)NC4C(=O)NC(C(C)C)C(=O)N5CCCC5C(=O)N(C)CC(=O)N(C)C(C(C)C)C(=O)OC4C)c3nc-2c(C(=O)NC2C(=O)NC(C(C)C)C(=O)N3CCCC3C(=O)N(C)CC(=O)N(C)C(C(C)C)C(=O)OC2C)c(N)c1=O (stereo not given) (I: TVP[Sar][NMeV] / II: TVP[Sar][NMeV]; ester I:1-I:C, II:1-II:C; linker I:N-II:N via Actinocin(9to1); configuration not given here), which Potency is on record?
The Potency was “inactive”.

For O=C1NC(=O)[C@@H](c2cn3c4c(cccc24)CCC3)[C@H]1c1c[nH]c2ccccc12, which Potency is on record?
Its Potency is 46.9 nM (active).

Which Potency does the source give for C=CC(=O)Nc1ccc2ncnc(Nc3ccc(OCc4cccc(F)c4)c(Cl)c3)c2c1 here?
Its Potency is 41.8 nM (active).

For CCC(C=C[C@@H]1OC(=O)C=C[C@H]1C)=C[C@H](C)CC=CC(C)=C[C@@H](C)C(=O)[C@@H](C)[C@H](O)[C@@H](C)CC(C)=CC(=O)O, which Potency is on record?
Its Potency is 15.6 nM (active).

For C[C@@H](Oc1ccc2[nH]nc(C=Cc3cnn(CCO)c3)c2c1)c1c(Cl)cncc1Cl, which Potency is on record?
Its Potency is “inactive”.

Which Potency does the source give for CC(C)(C)[N+]([O-])=Cc1ccc(S(=O)(=O)O)cc1S(=O)(=O)O here?
The Potency was “inactive”.

Which Potency does the source give for CC(=O)SCC(Cc1ccccc1)C(=O)NCC(=O)OCc1ccccc1 (stereo not given) here?
The Potency was 2960 nM (active).

Which Potency does the source give for COc1cccc2c1C(=O)c1c(O)c3c(c(O)c1C2=O)C[C@@](O)(C(C)=O)C[C@H]3O[C@H]1C[C@H](N)[C@H](O)[C@H](C)O1 here?
Its Potency is 74.3 nM (active).

For CCC[C@@H](C=O)NC(=O)[C@H](CC(C)C)NC(=O)[C@H](CC(C)C)NC(=O)OCc1ccccc1 (Cbz-Leu-Leu-[Nva]-aldehyde), which Potency is on record?
The Potency was 372 nM (active).

Which Potency does the source give for N#Cc1ccc(COC[C@H]2O[C@@H](n3c(NCc4ccc(Cl)c(Cl)c4)nc4c(N)ncnc43)[C@@H](O)[C@@H]2O)cc1 here?
Its Potency is 3720 nM (active).

With O=C(O)CCCCCC(=O)NN=C1CCCC1 as the molecule, how does the Potency read?
The Potency was “inactive”.

With CC(=O)O[C@H]1C[C@@H]2CC[C@H]3[C@H]4C[C@H]([N+]5(C)CCCCC5)[C@@H](OC(C)=O)[C@@]4(C)CC[C@@H]3[C@@]2(C)C[C@H]1[N+]1(C)CCCCC1 as the molecule, how does the Potency read?
Its Potency is “inactive”.

For C=CCNc1c(O)cc2c(O)c1C[C@@H](C)C[C@H](OC)[C@@H](O)[C@@H](C)C=C(C)[C@H](OC(N)=O)[C@@H](OC)C=CC=C(C)C(=O)N2, which Potency is on record?
Its Potency is 209 nM (active).

Which Potency does the source give for CN(C)CCN1C(=O)c2cccc3cc(N)cc(c23)C1=O here?
The Potency was 18700 nM (active).

With Cc1ncc(-c2ccnc(Nc3ccc(S(C)(=O)=O)cc3)n2)n1C(C)C as the molecule, how does the Potency read?
The Potency was 2350 nM (active).

For CCNC(=O)c1cc2c(-c3cc(OCCN4CCCC4)c(Cl)cc3Cl)nc(N)nc2s1, which Potency is on record?
Its Potency is 469 nM (active).
